Each structure is given as a SMILES string. Where “and” joins values, the source holds several entries; their conditions need not be identical. Equal values may be shown once. Unmarked numbers belong to inactive results. Inconclusive results are not listed. Calls of active or inactive are those of the source. Unless noted, calls follow the shape of the dose curve; as a rule, active = well fitted curve in the direction sought with a large enough effect; inconclusive = small, poorly fitted or top-dose-only effect, or another doubt; inactive = no such curve, though single readings can be large; an effect the other way counts as inactive or inconclusive.

The values that follow come from PubChem BioAssay (NCATS).

The target of experiment [1] is Glucocorticoid receptor (Homo sapiens) (UniProt P04150). The experiment in a line: GR-GFP Redistribution (AID 450;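 active = compounds whose dose series gives a full or clear partial fitted curve of increased nuclear translocation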; also: potency is read from the fitted curve at half-maximal effect). The following applies: U2OS GR-GFP nuclear translocation, laser cytometry, 2 h.
The target is the same in experiment [2]. The experiment in a line: GR-EFC Redistribution (AID 451; calls by dose curve; also: potency is read from the fitted curve at half-maximal effect). Conditions: CHO-K1 GR-EFC translocation, beta-gal luminescence, 2 h. Summed up: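 CHO-K1 cells expressing nuclear EA and GR-ED fragments of b-gal; compounds titrated up to 46 uM final, 2 h at 37 C. GR nuclear translocation read as complemented b-gal luminescence after 1 h RT detection.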
For experiment [3], the target named is Mitogen-activated protein kinase 10 (Mus musculus) (UniProt Q61831). The experiment can be described thus: JNK3 AlphaScreen Assay (AID 530; active = well fitted curve in either direction with a large enough effect, not every such curve was filed as active;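 also: kinase came from lysate of stimulated human HepG2 cells; signal reports phosphorylation of biotinylated GST-cJun 1-79 at Ser73 with 10 µM ATP; % is scaled to controls: 0 for no effect and ±100 for the full control effect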). Conditions: JNK3 lysate, c-Jun phosphorylation; series mostly up to 57.1 µM. A digest of the protocol: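 Activity was read by AlphaScreen after JNK3-containing HepG2 lysate (cytokine pre-activated) phosphorylated biotinylated GST-cJun with 10 uM ATP at room temperature. Phospho-Ser73 cJun antibody with Protein-A acceptor beads provided detection.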

The target of experiment [4] is 3',5'-cyclic-AMP phosphodiesterase 4B (Homo sapiens) (UniProt Q07343). The experiment in a line: qHTS Assay for Inhibitors of PDE-IV (AID 607; active = well fitted activation curve with a large enough effect in the main read-out, with a control signal flat, not every such curve was filed as active; also: % of control where 0% means no effect). Conditions: HEK293 ACTOne CNG channel cells, membrane potential fluorescence; series mostly up to 22.9 µM. A digest of the protocol:
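Cell-based read-out of cAMP via a modified cyclic nucleotide-gated channel and membrane potential dye (535/590 nm) in HEK293 cells expressing PDE4 endogenously. Compounds tested up to 22.9 uM final; 100 uM RO 20-1724 reference.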

Experiment [5] can be described thus: Cell Viability - N2a (AID 540).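 Also: plate controls were DMSO alone for no effect and tamoxifen control for full effect; nearly all actives have a fitted effect of over 45% in size.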 Conditions: N2a mouse neuroblastoma cell viability; activity change, negative = cytotoxicity: at 92.2 µM (top of the series). Summed up:
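Cytotoxicity was scored as loss of cellular ATP in N2a cells, a mouse neuroblastoma line. Compounds are applied in a qHTS concentration series for 40 hr at 37 °C.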

Experiment [6] can be described thus: Cell Viability - NIH 3T3 (AID 541).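 Also: cells exposed to compound for 40 hours; plate controls were DMSO alone for no effect and tamoxifen positive control for full effect; nearly all actives have a fitted effect of over 25% in size.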 The following applies: NIH 3T3 cell viability, qHTS; at 92.2 µM (top of the series). Summed up: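 Cells seeded at 1000/well, rested 5 hr at 37 °C, then dosed and incubated 40 hr at 37 °C. CellTiter-Glo added, 20 min room temperature, luminescence read. AC50 by Hill fit.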
Experiment [7] can be described thus: Cell Viability - HUV-EC-C (AID 542).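 Also: cells exposed to compound for 40 hours; % is scaled to controls: 0 for no effect and ±100 for the full control effect; nearly all actives have a fitted effect of over 35% in size.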 The following applies: HUV-EC-C endothelial cell viability, qHTS; series mostly up to 92.2 µM. A digest of the protocol:
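Cells were seeded at 1000 per well and incubated 5 hr at 37 °C before compound addition. After 40 hr at 37 °C, CellTiter-Glo reagent was added for 20 min and luminescence read. AC50 values came from Hill-equation modelling.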

Experiment [8] is described as follows: Cell Viability - H-4-II-E (AID 543).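 Also: cells exposed to compound for 40 hours; % is scaled to controls: 0 for no effect and ±100 for the full control effect; nearly all actives have a fitted effect of over 35% in size.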 The following applies: H-4-II-E rat hepatoma viability; series mostly up to 92.2 µM. A digest of the protocol: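 Cells seeded at 1500 per well and rested 5 hr; compounds added; 40 hr incubation at 37 °C; CellTiter-Glo added, 20 min at room temperature; luminescence read. Hill-equation fits gave AC50.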
Experiment [9] in a line: Cell Viability - SH-SY5Y (AID 544).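 Also: cells exposed to compound for 40 hours; nearly all actives have a fitted effect of over 55% in size.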 Also: potency is read from the fitted curve at half-maximal effect. The following applies: SH-SY5Y neuroblastoma cell viability; viability change, negative = cytotoxic: at 92.2 µM (top of the series). Summed up: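 Cells were plated at 1500 per well and allowed 5 hr at 37 °C. Compounds were added across a concentration range and incubated 40 hr at 37 °C. CellTiter-Glo was added for 20 min at room temperature before luminescence reading.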

Experiment [10] is described as follows: Cell Viability - Renal Proximal Tubule (AID 545).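 Also: cells exposed to compound for 40 hours; nearly all actives have a fitted effect of over 40% in size.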 The following applies: renal proximal tubule cells viability, primary cells of rat origin; activity change, negative = cytotoxicity: at 91.7 µM (top of the series). A digest of the protocol:
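Cytotoxicity is scored as a concentration-dependent drop in cellular ATP in primary rat renal proximal tubule cells exposed for 40 hr. AC50 derives from Hill modelling.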

Experiment [11] is described as follows: Cell Viability - Mesenchymal (AID 546).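 Also: cells exposed to compound for 40 hours before reading.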 Conditions: mesenchymal cells viability, qHTS; activity change, negative = cytotoxicity: at 91.7 µM (top of the series). A digest of the protocol: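 Human renal mesenchymal cells (glomerulus-derived), 1000 cells/well, 5 hr 37 °C pre-incubation; compound 40 hr, 37 °C; CellTiter-Glo, 20 min RT; luminescence; AC50 via Hill equation.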

Experiment [12] can be described thus: Cellular Toxicity (caspase-3) HepG2 (AID 654).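 Also: cells exposed to compound for 16 hours before reading; 0% = DMSO alone and 100% = caspase signal from 100 µM tamoxifen.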 Conditions: HepG2 caspase-3 activation, luminescence; series mostly up to 92.2 µM. A digest of the protocol:
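Caspase 3/7 activation in HepG2 is measured as rising luminescence after a 16 hr treatment at 37 °C. Values are scaled between DMSO basal and 100 uM tamoxifen, and AC50 is fitted with the Hill equation.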

A short description of experiment [13]: Cellular Toxicity (caspase-3) Jurkat (AID 655).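 Also: cells exposed to compound for 16 h at 37 °C before reading.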 Conditions: Jurkat caspase-3 activation, luminescence, DMSO = 0%, tamoxifen = 100%; at 92.2 µM (top of the series). A digest of the protocol:
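Caspase 3/7 activation is scored as increased luminescence in Jurkat cells cultured with compound for 16 hours in complete medium. AC50 values come from Hill fits of qHTS concentration-response data normalized to DMSO and 100 uM tamoxifen controls.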

Experiment [14] can be described thus: Cellular Toxicity (caspase-3) HUV-EC-C (AID 656). The following applies: HUV-EC-C cells, caspase-3 activation (apoptosis); series mostly up to 92.2 µM. A digest of the protocol:
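Read-out: luminescence proportional to caspase 3/7 activity, measured 20 min after adding Caspase-Glo 3/7 reagent. Cells (HUV-EC-C) had received compound for 16 hr at 37°C. Increases relative to DMSO and 100 uM tamoxifen gave concentration-response AC50 values.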

Experiment [15] can be described thus: Cellular Toxicity (caspase-3) SHSY5Y (AID 657).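 Also: cells exposed to compound for 16 hours at 37 °C.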 Conditions: SH-SY5Y caspase-3 activation, DMSO zero, 10 µM staurosporine = 100%; series mostly up to 91.7 µM. A digest of the protocol:
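Cells plated and incubated 5 h at 37 °C, dosed over a concentration range, incubated 16 h, then given Caspase-Glo 3/7 reagent for 1 h at room temperature before luminescence reading. Staurosporine (10 uM) defined full stimulation.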

Experiment [16] in a line: Cellular Toxicity (caspase-3) BJ (AID 658). The following applies: BJ fibroblasts, luminescence, normalized: DMSO 0%, staurosporine 100%; series mostly up to 91.7 µM. Summed up: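 qHTS, BJ fibroblasts, 1000 cells/well; 5 hr preincubation, 16 hr compound, 37 °C; Caspase-Glo 3/7 reagent, 1 hr RT; luminescence. DMSO = 0%, 10 uM staurosporine = 100%. Hill-equation AC50.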

Experiment [17] is described as follows: Cellular Toxicity (caspase-3) MRC-5 (AID 659). The following applies: MRC-5 cells, luminescence; Potency: caspase-3 activation; series mostly up to 91.7 µM. Summed up: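 MRC-5 fibroblasts, 1500/well; 16 h cpd, 37 °C; Caspase-Glo 3/7, 1 h RT; lumi read. Norm: DMSO = 0%, 10 uM staurosporine = 100%. Hill-fit AC50 from qHTS conc-response.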
Experiment [18] can be described thus: Cellular Toxicity (caspase-3) SK-N-SH (AID 661). The following applies: SK-N-SH caspase-3 activation, qHTS; series mostly up to 91.7 µM. A digest of the protocol: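 Cells were seeded and incubated 5 hr at 37 °C, dosed with compound over a concentration range for 16 hr, then given Caspase-Glo 3/7 reagent for 1 hr at room temperature before luminescence reading.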

Experiment [19] in a line: Cellular Toxicity (caspase-3) H-4-II-E (AID 663).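 Also: cells exposed to compound for 16 hr before readout.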 Conditions: H-4-II-E rat hepatoma, scaled: DMSO 0%, 100 µM tamoxifen 100%; at 92.2 µM (top of the series). A digest of the protocol: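 H-4-II-E rat hepatoma, 1500 cells/well, 5 hr settle at 37 °C; compound 16 hr, 37 °C, complete medium; Caspase-Glo 3/7, 20 min RT; luminescence. DMSO = 0%, 100 uM tamoxifen = 100%; Hill-equation AC50.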

The nature of experiment [20]: Stat Signaling Pathway (AID 446; active = well fitted curve in either direction with a large enough effect, not every such curve was filed as active;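 also: ME-180 cervical cancer cells given 40 pM IL-6 alongside compound; SIE-controlled beta-lactamase reporter measured as 460/530 nm FRET emission ratio; % is scaled to controls: 0 for no effect and ±100 for the full control effect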). Conditions: ME-180 (cervical carcinoma) SIE beta-lactamase reporter, IL-6 stimulated, 5 h; at 17.2 µM (top of the series). Summed up:
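FRET read-out (405 nm excitation, 460/530 nm emission) of a beta-lactamase reporter under a STAT-inducible element in ME-180 cervical carcinoma cells. Cells with compound receive 40 pM IL-6 for 5 h. Values are normalised to AC90 stimulation and AC90 JAK-inhibitor controls.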

Sequence of 3',5'-cyclic-AMP phosphodiesterase 4B (Homo sapiens) (Q07343 whole entry, looked up): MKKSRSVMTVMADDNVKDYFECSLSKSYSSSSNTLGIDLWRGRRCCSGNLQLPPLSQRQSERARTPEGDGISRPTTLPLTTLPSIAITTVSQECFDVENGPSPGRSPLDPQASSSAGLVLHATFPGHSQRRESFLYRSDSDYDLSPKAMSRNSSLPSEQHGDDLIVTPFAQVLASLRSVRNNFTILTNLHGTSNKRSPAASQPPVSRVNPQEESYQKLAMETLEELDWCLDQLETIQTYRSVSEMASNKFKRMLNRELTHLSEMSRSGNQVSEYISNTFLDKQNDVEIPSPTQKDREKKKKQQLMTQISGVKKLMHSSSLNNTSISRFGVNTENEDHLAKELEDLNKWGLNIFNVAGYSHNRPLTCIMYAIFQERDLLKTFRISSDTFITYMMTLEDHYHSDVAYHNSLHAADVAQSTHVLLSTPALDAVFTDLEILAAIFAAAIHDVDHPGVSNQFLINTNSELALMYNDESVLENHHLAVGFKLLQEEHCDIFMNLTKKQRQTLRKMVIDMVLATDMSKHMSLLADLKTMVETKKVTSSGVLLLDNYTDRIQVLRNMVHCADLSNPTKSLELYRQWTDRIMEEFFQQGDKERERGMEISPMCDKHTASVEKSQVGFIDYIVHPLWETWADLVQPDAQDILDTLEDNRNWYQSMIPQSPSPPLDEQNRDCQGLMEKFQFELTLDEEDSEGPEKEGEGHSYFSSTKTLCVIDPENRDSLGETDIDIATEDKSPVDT
Sequence of Glucocorticoid receptor (Homo sapiens) (P04150 whole entry, looked up, the tested form may be a part): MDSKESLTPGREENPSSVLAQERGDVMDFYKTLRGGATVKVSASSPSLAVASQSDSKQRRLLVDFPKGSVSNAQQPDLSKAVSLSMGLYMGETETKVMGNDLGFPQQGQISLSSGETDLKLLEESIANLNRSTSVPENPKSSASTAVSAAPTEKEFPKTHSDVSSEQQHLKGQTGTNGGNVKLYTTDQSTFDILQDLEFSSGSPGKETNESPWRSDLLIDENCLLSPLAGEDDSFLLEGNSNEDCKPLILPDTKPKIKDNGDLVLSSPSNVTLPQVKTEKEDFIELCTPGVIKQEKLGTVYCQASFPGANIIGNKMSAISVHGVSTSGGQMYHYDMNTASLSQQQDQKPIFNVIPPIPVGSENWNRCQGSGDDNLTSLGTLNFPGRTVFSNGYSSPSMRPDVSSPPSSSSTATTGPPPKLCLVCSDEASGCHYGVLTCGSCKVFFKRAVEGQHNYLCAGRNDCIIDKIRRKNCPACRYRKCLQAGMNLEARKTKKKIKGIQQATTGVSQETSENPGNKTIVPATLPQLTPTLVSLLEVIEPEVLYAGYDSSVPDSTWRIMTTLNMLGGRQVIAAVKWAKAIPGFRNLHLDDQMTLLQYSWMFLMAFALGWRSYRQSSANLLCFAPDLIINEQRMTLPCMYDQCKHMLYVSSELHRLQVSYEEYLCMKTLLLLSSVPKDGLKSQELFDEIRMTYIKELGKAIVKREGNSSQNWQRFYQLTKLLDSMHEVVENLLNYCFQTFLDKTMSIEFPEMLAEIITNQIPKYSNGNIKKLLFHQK

Take `COc1cccc(-c2cc(=O)c3ccccc3o2)c1N`: the Potency in experiment [1] and in experiment [2] was over 46 µM throughout. Moreover, the outcome in experiment [3] and in [4] was inactive.
For `CCn1cc(C(=O)O)c(=O)c2ccc(C)nc21`, the Potency entry in experiment [5], in [7], in [8], in experiment [9], in experiment [10] and in experiment [11] was “inactive” each time. Further, the Potency entry in [12], in experiment [14], in experiment [17] and in experiment [18] was “inactive” in each case. For the same compound, in [6], the activity change, negative = cytotoxicity was 4.63%. The caspase-3 activation was 0.304% in experiment [13] and -0.698% in experiment [19]. In addition, the result in experiment [15] and in [16] was inactive.
Regarding `COc1ccc(Cc2nccc3cc(OC)c(OC)cc23)cc1OC`, in experiment [3], the compound was called inactive.
As to `O=c1cc(-c2ccc(O)cc2)oc2cc(O)cc(O)c12`, the activity, negative = inhibition in experiment [20] was -101% (active). The Potency in [1] was > 46 µM and > 20.6 µM; in experiment [2], > 46 µM and > 20.6 µM; in experiment [9] it was 25.1 µM (active). For the same compound, the Potency result in experiment [5], in [7], in experiment [11], in experiment [12], in experiment [14] and in [17] was “inactive” each time. Moreover, the Potency entry in [18] was “inactive”. The activity change, negative = cytotoxicity in [6] was -105% (active). In addition, the compound was classed as inactive in experiment [4], in experiment [15] and in experiment [16]. Moreover, the caspase-3 activation was 8.24% in experiment [13] and 9.21% in [19].
`O=c1[nH]cnc2c1ncn2[C@H]1CC[C@@H](CO)O1`: the Potency entry in [5], in experiment [7], in [8], in experiment [9], in experiment [10] and in [11] was “inactive” throughout. The Potency result in experiment [12], in [14], in [17] and in [18] was “inactive” each time. For the same compound, the activity change, negative = cytotoxicity in experiment [6] was 6.95%. For the same compound, the caspase-3 activation was 3.7% in experiment [13] and 0.398% in experiment [19]. Besides, the compound was classed as inactive in [15] and in [16].
As for `Nc1ncnc2c1ncn2[C@@H]1O[C@@H](CO)[C@H](O)[C@H]1O`, the activity, negative = inhibition in experiment [20] was -10%. In addition, the Potency in experiment [1] and in experiment [2] was over 20.6 µM throughout. The result in experiment [3] and in [4] was inactive.
For the compound `CCCCCCCCCCCC1=C(O)C(=O)C=C(O)C1=O`, the Potency in experiment [1] and in experiment [2] was over 46 µM throughout. In addition, the outcome in experiment [3] and in experiment [4] was inactive.
Consider `COc1ccc(-c2coc3cc(O)ccc3c2=O)cc1`, for which the Potency in experiment [1] and in experiment [2] was over 46 µM each time. The compound was classed as inactive in experiment [3].
Regarding `CC(C)[C@H](CO)Nc1nc(Nc2ccc(C(=O)O)c(Cl)c2)c2ncn(C(C)C)c2n1`, the Potency in experiment [1] and in experiment [2] was over 46 µM throughout. The compound was called inactive in experiment [3].
